# Screening results (PubChem)
# ANO1 activ = TMEM16A chloride channel activators or potentiators, primary screen, cell-based, HTS; Anoctamin-1 (Mus musculus), Q8BHY3; HEK293 TMEM16A/YFP-H148Q/I152L, iodide quench fluorescence; stronger effect = lower value; B-score at 10 µM; hit rate 0.3% among 340,000;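 active = fluorescence-ratio B-score plate-corrected deviation score at least 3 library SD below zero, with starting fluorescence score within 5 deviations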;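 also: channel opened by trigger with iodide after compound preincubation; score built on the fluorescence ratio of max minus min over baseline; more negative score means more quench and so TMEM16A activation or potentiation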
# CHT allo act = CHT positive allosteric modulators, primary screen, cell-based, membrane potential dye, choline EC20 | High affinity choline transporter 1 (Homo sapiens), Q9GZV3 | CHT-expressing cells; stronger effect = higher value; LV-AA mutant CHT in HEK293 cells | B-score at 10 µM | hit rate 0.49% among 310,000;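 active = initial fluorescence not abnormally high and integrated response B-score, plate-corrected, over 3 SD above library mean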
# Target sequence (Q9GZV3 whole entry, looked up): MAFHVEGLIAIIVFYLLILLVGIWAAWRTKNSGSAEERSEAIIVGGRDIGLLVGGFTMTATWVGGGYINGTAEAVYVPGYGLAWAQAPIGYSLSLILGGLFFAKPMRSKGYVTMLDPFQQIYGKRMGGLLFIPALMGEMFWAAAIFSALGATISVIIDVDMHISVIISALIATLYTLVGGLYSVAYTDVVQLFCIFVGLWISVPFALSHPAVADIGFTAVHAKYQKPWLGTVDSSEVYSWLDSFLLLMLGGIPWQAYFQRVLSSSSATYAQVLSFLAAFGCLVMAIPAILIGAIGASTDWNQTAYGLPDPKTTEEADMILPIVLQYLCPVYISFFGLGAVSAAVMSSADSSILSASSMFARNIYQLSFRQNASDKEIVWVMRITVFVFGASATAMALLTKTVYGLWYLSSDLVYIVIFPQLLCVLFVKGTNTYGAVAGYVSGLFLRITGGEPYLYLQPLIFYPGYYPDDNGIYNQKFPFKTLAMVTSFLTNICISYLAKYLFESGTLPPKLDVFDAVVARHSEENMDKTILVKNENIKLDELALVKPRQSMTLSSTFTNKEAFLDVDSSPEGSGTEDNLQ
# CHT block = inhibitors of human choline transporter CHT. B-score at 10 µM. hit rate 0.86% among 310,000. CHT-expressing cells, membrane potential dye, choline response; stronger effect = lower value;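 active = B-score over 3 SD under the library average, and starting fluorescence ratio not unusually high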;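 also: choline stimulus applied at its EC90 after an EC20 pre-addition; B-score computed on integrated fluorescence ratio after choline addition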
# ANO1 block = TMEM16A chloride channel inhibitors, primary screen, cell-based, HTS; normalized B-score (activity score, 25-100; higher = stronger inhibition) at 10 µM; HEK293 TMEM16A/YFP iodide influx fluorescence, ionomycin; hit rate 1.2% among 310,000; Anoctamin-1 (Mus musculus), Q8BHY3; AID 588511, 2011;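 active = ratio plate-corrected score three or more library SD toward inhibition, starting fluorescence score within five deviations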;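 also: score derived from kinetic fluorescence span divided by baseline fluorescence per well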
# Numbers without * were called inactive; i = inactive; . = not tested or not shown. Most compounds without a hit are left out; they make up all but 2.4% or so of the library.
SMILES,ANO1 activ,CHT allo act,CHT block,ANO1 block
CCOC(=O)c1cc(-c2ccccc2)sc1NC(=O)C(C)Sc1nnc(N)s1 (stereo not given),i,i,i,i
COc1cccc(CNc2ccc([N+](=O)[O-])cc2Cl)c1O,i,i,i,25*
Oc1c(N=NC(=S)Nc2ccccc2F)c2ccccc2n1Cc1ccccc1F,i,i,i,i
N#CCN1C(=O)C(=O)N(Cc2cccc(C(F)(F)F)c2)C1=O,i,i,i,i
C(=N\Nc1nncc2ccccc12)/c1ccccc1,i,i,i,i
COc1ccc(/C=C\c2cc(OC)c(OC)cc2CC[N+](C)(C)C)cc1OC,i,10*,i,i
CC[N+](C)(C)Cc1ccccc1Br,i,i,i,i
O=S(=O)(Nc1nc2ccccc2nc1Nc1ccc2c(c1)OCCO2)c1cccs1,i,i,-7.7*,25*
CSc1ccccc1OCc1cc(C(=O)N2CCC(Oc3cccnc3)CC2)no1,i,i,i,25*
Cc1ccc(S(=O)(=O)NC(=O)c2ccccc2)cc1C(C)C,i,i,i,i
CCOC(=O)c1cnc2c(CC)cccc2c1NCCCN1CCOCC1,i,i,i,i
Cc1nc2ccccn2c1C(=O)N/N=C/c1ccccc1,i,i,i,i
Cc1ccc(C(=O)NCCSc2ccc(Cl)cc2)cc1S(=O)(=O)Nc1ccccc1,i,i,i,100*
CCCCN(NC(C)=O)c1nc(Cl)nc(NC(C)C)n1,i,i,i,i
CCN(CC)S(=O)(=O)c1cccc(-c2nnc(SCC(=O)c3cc(C)n(C)c3C)o2)c1,i,i,i,i
CSc1cccc(NC(=O)C2CCCN(S(=O)(=O)c3cnc[nH]3)C2)c1 (stereo not given),-12*,.,.,.
C#CCN(C(=O)c1cc(COc2ccc(C)c(C)c2)on1)C1CCCCC1,i,i,i,i
COc1cc2[nH]c(=O)c(C(=O)NCc3ccc(F)cc3)c(O)c2cc1OC,i,i,i,i
O=C(Nc1ccc2ccccc2c1)c1cnccn1,i,i,i,i
Cc1nc(SCC(=O)NCC2CCCO2)c2c3c(sc2n1)CCCC3 (stereo not given),i,i,i,i
Cc1ccc(-c2nc(CN(C)C)cc(CN(C)C)c2O)cc1,i,i,i,i
COc1cccc(NC(=O)c2cc3cccc(OC)c3o/c2=N\O)c1,.,i,-5.3*,i
CC(=O)NC(CC(=O)O)C(=O)O (stereo not given),i,i,i,i
COc1ccc(C(=O)Nc2ccc(Cn3ccnc3)cc2)cc1OC,i,i,i,i
CCOC(=O)c1ccc(NC(=O)NC2CC3CCC(C2)N3Cc2nnnn2Cc2ccco2)cc1 (stereo not given),-47*,i,i,i
SMILES,ANO1 activ,CHT allo act,CHT block,ANO1 block
CN1C(=O)/C(=C/c2ccccc2F)Sc2ccc(C(=O)N3CCCC3)cc21,i,i,i,25*
C[C@H](NC(=O)c1nc[nH]c1C(=O)OCc1ccccc1)c1ccccc1,i,.,.,.
Cc1cccc(NC(=O)c2cccc(NS(=O)(=O)c3ccc(Cl)cc3)c2)c1,i,i,i,100*
Cc1c(NC(=O)C(C)OC(=O)CCc2ccccc2)c(=O)n(-c2ccccc2)n1C (stereo not given),i,i,i,i
CN(C(=O)c1ccc2c(c1)CCO2)C(C)(C)C,i,i,i,i
Cc1ccc(S(=O)(=O)Nc2ccccc2-c2ccccc2NS(=O)(=O)c2ccc(C)cc2)cc1,i,i,i,100*
Cc1noc(C)c1CSCC(=O)N1CCN(c2ccc([N+](=O)[O-])cc2)CC1,i,i,i,25*
CC1C(=O)N(Cc2ccccc2F)c2ccccc2N1C(=O)c1c(F)cccc1F (stereo not given),i,i,-5.1*,i
O=c1cc(-c2ccccc2Cl)oc2c(NS(=O)(=O)c3ccccc3C(F)(F)F)ccc(O)c12,i,i,i,i
Cc1ccc(S(=O)(=O)/N=C2/NC(=O)/C(=C/c3ccccc3)S2)cc1,i,i,i,100*
CC(C)c1ccc(C2=C(O)c3ccccc3C(=O)C2=O)cc1,i,i,i,25*
O=C1CCCN1CCCNc1ncccc1[N+](=O)[O-],i,i,i,i
O=C(Nc1c(-c2cccs2)nc2ccccn12)c1ccc2ccccc2c1,.,i,i,i
COc1cccc(/C=N/Nc2snc(SC)c2C#N)c1O,i,i,i,100*
O=C(NNC(=O)c1ccc(NC(=O)c2ccccc2)cc1)c1ccccc1,i,i,i,i
NC(=S)N/N=C/c1c[nH]c2ccc(OCc3ccccc3)cc12,i,i,i,25*
COc1ccc(OCc2nnc3n2N=C(c2ccc(Br)cc2)CS3)cc1,i,i,i,i
Cc1ccccc1CN1C2=NCCN2c2ccccc21,i,i,i,i
COc1cccc(OC)c1OCCCOc1ccc([N+](=O)[O-])cc1Cl,i,i,i,100*
O=C(Nc1cccc(C2=NCCN2)c1)Nc1cccc(C2=NCCN2)c1,i,i,i,i
Cc1cc(NC(=O)c2ccccc2[N+](=O)[O-])ccc1Br,i,i,i,i
Nc1nc(CSCc2ccccc2)nc(N2CCOCC2)n1,-15*,i,i,i
COn1c2c(c3c4no[n+]([O-])c4ccc31)CCCC2,i,i,i,i
CC1(C)NC(=O)N(CCCOc2ccc3c(c2)CCC3)C1=O,i,i,i,i
Cn1nc(C(=O)Nc2sccc2C(N)=O)ccc1=O,i,i,i,i
SMILES,ANO1 activ,CHT allo act,CHT block,ANO1 block
COc1ccccc1C(CCN(Cc1ccccc1)C(C)=O)c1ccco1 (stereo not given),-9.1*,i,i,i
Cc1ccc(OCC(O)CNC2CCCC2)c(C)c1 (stereo not given),i,i,i,i
CCOC(=O)[C@H]1[C@H]2COc3ccc(Cl)cc3[C@@H]2N2C(=O)c3ccc(F)cc3NC(=O)[C@@]12C,-13*,i,i,i
COc1ccc(OCCN2CCN(C(=O)c3ccc(OC)cc3)CC2)cc1,i,i,i,100*
CCOC(=O)c1sc(Nc2nc3c(OC)cccc3s2)nc1C,i,i,i,100*
Cc1cc(=O)c2ccc(C(F)(F)F)cc2[nH]1,i,i,i,i
N#Cc1ccc(Oc2cccc3cccnc23)c([N+](=O)[O-])c1,-5.8*,i,i,i
